Only some compounds are listed: those with a hit (about 0.93% of all), similar ones and a draw of the others.
CDC25B-CDK2 inh: human CDC25B-CDK2/CyclinA binding inhibition; HTRF CDC25B-CDK2/CyclinA binding, anti-His/anti-Flag; stronger effect = higher value; hit rate 0.72% among 94,000; P30305+P24941; z-score (test concentration not listed); in the data active = z-score above about 3.2
HIV TAR-Tat: HIV-1 TAR-Tat binding disruption | HIV-1 TAR RNA, Tat peptide displacement FRET; stronger effect = higher value | z-score (test concentration not listed) | hit rate 0.6% among 100,000; active = z-score of 3 or more in at least 2 runs
Numbers without * were called inactive; . = no result shown; ! = a repeat was not active.

SMILES	CDC25B-CDK2 inh	HIV TAR-Tat
O=C1CN(Cc2ccccc2F)S(=O)(=O)c2ccccc2N1Cc1ccccc1	.	9.4*
CC1CCCCN1C(=O)CSc1nc(-c2ccco2)nc2cc(=O)[nH]n12 (stereo not given)	.	1.2
O=C(CSc1ccc([N+](=O)[O-])cc1Cl)NCc1ccccc1	15*	.
CN(C)CCN(C(=O)c1ccco1)c1nc2ccc(F)cc2s1	.	0.92
Cn1c(C(=O)NCc2ccco2)cc2oc3ccccc3c21	-4.6	.
O=C(NCCC1=CCCCC1)c1cnn(-c2ccc(F)cc2)c1-n1cccc1	.	0.06
Cc1ccc(-c2nnn3c2nc(NCc2ccco2)c2ccccc23)cc1	-2	1.2
CCCCC(=O)Nc1ccc2nc(NS(C)(=O)=O)sc2c1	.	-0.5
O=C(c1cccs1)N1CCN(CCOc2ccccc2)CC1	4.3	.
Oc1ccccc1CN(Cc1ccccc1)Cc1ccccc1	-0.68	0.39
CC(C)(C)c1ccc(C2c3c(oc4ccc(F)cc4c3=O)C(=O)N2CCCN2CCOCC2)cc1 (stereo not given)	.	0.07
CCOC(=O)c1ccc2c(c1)NC1(CCOCC1)C(=NC1CCCCC1)N2	.	0.14
CC(=O)NC1=NN(C(C)=O)C(c2ccc(Sc3ccc(C)cc3)o2)S1 (stereo not given)	-0.44	2
Cn1c(CSC2CN(C(c3ccccc3)c3ccccc3)C2)n[nH]c1=S	13*	.
Cc1cc(NC(=O)CSc2nnc(Cc3cccn3C)n2C)no1	-0.38	-0.15
Cc1ccc(S(=O)(=O)Nc2cc(S(=O)(=O)c3ccc(C)cc3)c(O)c3cccnc23)cc1	0.77	1.5
CC(C)Nc1cc(N(C)CCc2ccccn2)c2noc3c2c1C(=O)c1ccccc1-3	1.1	-1.7
CC1(C)CC(=O)C2=C(C1)NC1=C(C(=O)c3ccccc31)C2c1cccs1 (stereo not given)	-0.39	0.71
O=C(c1ccccc1)C1CCN(C(=O)CN2C(=O)c3ccccc3C2=O)CC1	-1.6	.
CCOc1cc(C2CC(=O)Nc3nc(SCc4ccccc4C)[nH]c(=O)c32)ccc1O (stereo not given)	-0.18	1.8
CCCCN1C(=O)C(O)(CC(=O)c2ccccc2)c2ccccc21 (stereo not given)	12*	-1.6
COc1cccc(C2CC(=O)N3CN(c4ccc(OC)c(OC)c4)CSC3=C2C#N)c1 (stereo not given)	7.5*	-1.8
CC(C)CC(=O)N[C@H](C(=O)N[C@H](C(=O)N[C@@H](CC(C)C)[C@@H](O)CC(=O)N[C@@H](C)C(=O)N[C@@H](CC(C)C)[C@@H](O)CC(=O)O)C(C)C)C(C)C	.	19*
O=C(NCCn1nnc2ccccc21)Nc1ccc(F)cc1	.	1.9
O=c1c(-c2cc(O)c(O)c(O)c2)coc2cc(O)c(O)c(O)c12	.	26*
SMILES	CDC25B-CDK2 inh	HIV TAR-Tat
CC1(C(=O)NC2CCCCC2)Cn2c(ccc2-c2ccco2)C(=O)N1Cc1ccco1 (stereo not given)	.	-6.9
CCOc1cc(C2CC(=O)N3CN(C4CCCCC4)CSC3=C2C#N)ccc1O (stereo not given)	3.4*	0.91
C[C@@H]1O[C@@H](OC[C@H]2O[C@@H](Oc3c(-c4ccc(O)c(O)c4)oc4cc(O)cc(O)c4c3=O)[C@H](O)[C@@H](O)[C@@H]2O)[C@H](O)[C@H](O)[C@H]1O	.	11*
COc1ccc(C2CC(=O)N3CN(C4CCCCC4)CSC3=C2C#N)c(OC)c1 (stereo not given)	0.97	1.6
COc1ccc(C2CC(c3c(O)n(C)c(=O)n(C)c3=O)=Nc3ccccc3S2)cc1OC (stereo not given)	20*	2.3
COc1ccc(-c2noc(C(C)NS(=O)(=O)c3ccc(C)cc3)n2)cc1 (stereo not given)	-1.1	1.7
CC(C)Cn1c(=O)c2sccc2n2c(CCCC(=O)N3CCC(C)CC3)nnc12	.	0.01
Clc1cccc(-c2ccc(-c3nn4c(-c5ccco5)nnc4s3)o2)c1	-0.52	17*
NC(=O)CN1C(=O)C(O)(CC(=O)c2ccc(F)cc2)c2ccccc21 (stereo not given)	16*	-0.04
Cc1nn2c(=O)cc(CSc3n[nH]c(-c4ccc(Cl)cc4)n3)nc2s1	.	-0.62
COc1cccc(Nc2nc(-c3ccc(OC)c(OC)c3)no2)c1	.	2.2
CC1SCC(=NOC(=O)Nc2ccc(Cl)cc2)CS1 (stereo not given)	-1.5	.
CCCCN(CC)c1ccc2nnc(CCC(=O)O)n2n1	-1.5	-0.24
Cc1ccc(C(=O)c2cnc3cc4c(cc3c2N2CCC(C(N)=O)CC2)OCO4)cc1C	2.7	17*
CCC(C(=O)Nc1cccc(Cl)c1)n1nc(C)c2sc3ccccc3c2c1=O (stereo not given)	0.04	13*
COc1ccc(-n2nc3ccc(N)cc3n2)cc1Cl	2	16*
CC(=O)N1N=C(c2cc(C3CC3)nc3ccccc23)OC1c1ccccc1 (stereo not given)	.	1.6
O=C(O)c1cccc(N2C(=O)CC(Sc3ccccc3C(=O)O)C2=O)c1 (stereo not given)	-0.29	.
CC(Oc1ccc(O)cc1)(P(=O)(O)O)P(=O)(O)O	.	26*
COc1cc(C2CC(=O)N3CN(Cc4ccccc4)CSC3=C2C#N)ccc1O (stereo not given)	4*	-0.46
c1ccc(CCN2CCc3nc(N4CCN(c5ncccn5)CC4)ncc3C2)cc1	.	0.65
O=C1CN(Cc2ccccc2F)S(=O)(=O)c2ccccc2N1Cc1ccc(F)cc1	.	2.7
CC1CCCCN1C(=O)C1=CC(c2cccs2)=NS(=O)(=O)N1C (stereo not given)	-2.5	2.7
FC(F)(F)C(=C(NC(=S)n1cnc2ccccc21)C(F)(F)C(F)(F)F)C(F)(F)F	-3.2	.
Cn1c(=O)c2c(-c3ccccc3Br)n(-c3ccc4[nH]c(=O)[nH]c4c3)cc2n(C)c1=O	6.2*	2.3
SMILES	CDC25B-CDK2 inh	HIV TAR-Tat
Cc1cc(C)n(-c2cc(NCc3ccc(F)cc3)ncn2)n1	.	0.25
CC(C)(C)c1nc2scc(-c3ccccc3)c2c(=O)o1	5.9*	1.1
Cc1c(C(=O)C(=O)NCCc2c[nH]c3ccccc23)c2ccccc2n1C	-0.91	-1.8
Nc1c(-c2nc(-c3ccccc3F)no2)nnn1-c1cccc(Cl)c1	.	0.77
Cc1sc2nc(SC/C=C/c3ccccc3)nc(N)c2c1C	-0.73	.
O=C(CCC(=O)N1c2ccccc2NC2=C(C(=O)CCC2)C1c1ccco1)NCc1ccccn1 (stereo not given)	.	1.3
O=C(N/N=C/c1ccc([N+](=O)[O-])s1)c1nc(-c2ccc([N+](=O)[O-])o2)no1	-1.9	.
CS(=O)(=O)c1ccc(-c2ccc(NS(=O)(=O)c3cc(F)ccc3F)cc2)nn1	.	-0.61
COc1cc2nc(NCCCOC(C)C)n3nc(-c4cccnc4)nc3c2cc1OC	-1.1	2.9
Cc1ccn2c(NC3CCCCC3)c(-c3ccsc3)nc2c1	-2.8	.
CCOC(=O)C1CCN(c2cc(NCCCN(C)C)c3c4c(onc24)-c2ccccc2C3=O)CC1	-1.8	1.1
Cc1cc(C)c(C(=O)CC2(C(F)(F)F)NCCN2)c(=O)[nH]1	-0.68	.
C=CC1=C(C(=O)O)N2C(=O)[C@@H](NC(=O)C(=NO)c3csc(N)n3)[C@H]2SC1	.	33*
Cc1[nH]c(=O)[nH]c(=O)c1S(=O)(=O)Nc1ccc2oc(-c3ccncc3)nc2c1	.	6.2*
O=c1c(O)c(-c2ccc(O)c(O)c2)oc2cc(O)cc(O)c12	-1.9	28*!
N#Cc1ccc(-c2cc(C(=O)O)c3c(ccc4ccccc43)n2)cc1	12*	.
O=C1CCN(c2cc(Nc3cccc(F)c3)c3c4c(onc24)-c2ccccc2C3=O)CC1	7.8*	17*
O=C1c2ccccc2-c2onc3c(N4CCOCC4)cc(Nc4ccc5c(c4)OCO5)c1c23	0.7	-0.81
O=C(NCc1ccc(F)cc1)c1cc2c(s1)CSC2	.	1.4
CCCN1CCN(c2cc(NCC)c3c4c(onc24)-c2ccccc2C3=O)CC1	-1.8	-0.63
N#CC1=C2SCN(c3ccc(Br)cc3)CN2C(=O)CC1c1ccccc1 (stereo not given)	6*	-5
C=CCOC(=O)C1=C(C)Nc2[nH]c(=O)[nH]c(=O)c2C1c1ccc(CC)cc1 (stereo not given)	-1.7	.

Screening results as filed in PubChem BioAssay.
